# Assay outcomes: PubChem BioAssay, several laboratories
# NALP1 inh = blocks the NALP1 inflammasome reconstituted in yeast. inhibition, % at 10 µM. hit rate 0.61% among 280,000. S. cerevisiae NALP1/ASC/caspase-1 growth, X-gal OD620, 72 h; in the data active means inhibition mostly above about 24%, no sharp cut-off; inactive means mostly below about 32%
# PolyA inh = yeast polyadenylation inhibition; S. cerevisiae SKY197-pL101 polyadenylation reporter, beta-gal luminescence; efflux-impaired pdr1/pdr3 knockout yeast; score 100 = 6 SD above DMSO; activity score, % at 12 µM; hit rate 0.02% among 300,000; AID 1875;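 active means lowest replicate activity score at least 50, where 100 means six control SD above control mean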;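 further: yeast exposed to compound for 9 h at 30 °C; higher score means more reporter readthrough which indicates perturbed polyadenylation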
# ZTA counter = blocks Epstein-Barr virus ZTA, an EBNA-1 counter-screen. hit rate 0.15% among 320,000. ZTA-DNA binding, fluorescence polarization. inhibition, % at 11 µM. AID 2234. P03206; in the data active means inhibition above about 33%
# NALP3 yeast inh = NALP3 inhibition in yeast. Yeast reconstituted NLRP3/ASC/caspase-1, beta-gal luminescence, 24 h. inhibition, % at 10 µM. hit rate 0.39% among 330,000;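 active means inhibition of 50% or more; inactive means inhibition below 50%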;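 further: plate controls were induced DMSO wells for no effect and uninduced yeast grown without galactose for full effect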
# EBNA-1 inhibitor = blocks EBNA-1 binding to DNA. EBNA-1 DNA binding, fluorescence polarization. inhibition, % at 14.8 µM. hit rate 0.34% among 300,000; in the data active means inhibition above about 28%
# dFosB activator = enhances mouse delta FosB homodimer DNA binding | purified delta FosB, TAMRA-CDK5 oligo fluorescence polarization; percent of positive-control signal above neutral wells | activation, % at 25 µM | hit rate 0.99% among 340,000 | AID 493131;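 active means mean activation above about 17%, with every replicate also reaching it, limit read from the data, passing the limit was not always enough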
# Target sequence (P13346 whole entry, looked up): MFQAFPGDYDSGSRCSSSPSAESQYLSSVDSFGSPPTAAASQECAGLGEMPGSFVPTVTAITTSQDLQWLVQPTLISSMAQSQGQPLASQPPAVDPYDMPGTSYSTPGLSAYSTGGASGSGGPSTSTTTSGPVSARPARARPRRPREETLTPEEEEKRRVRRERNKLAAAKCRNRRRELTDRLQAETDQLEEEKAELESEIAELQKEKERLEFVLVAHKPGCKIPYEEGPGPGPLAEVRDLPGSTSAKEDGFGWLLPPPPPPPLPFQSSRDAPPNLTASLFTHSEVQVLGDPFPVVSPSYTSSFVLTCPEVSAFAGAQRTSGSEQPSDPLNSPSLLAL
# Active calls of the source: *; ? = inconclusive; . = no result given. The list is not random: actives were taken first. Their share in the collection is about 2.2%.
SMILES,NALP1 inh,PolyA inh,ZTA counter,NALP3 yeast inh,EBNA-1 inhibitor,dFosB activator
COc1ccc(S(=O)(=O)N2CCOCC2)cc1NC(=O)COC(=O)c1oc2ccccc2c1C,.,.,-6,-10,.,11
CO/N=C\Cc1oc(=O)c(NC(=O)c2ccccc2)cc1C(=O)OC,5,9,7,2,-5,2
COc1ccc(NC(=O)c2cccs2)cc1,28,-7,-7,19,13,-10
O=C(c1ccco1)N1CCN(S(=O)(=O)c2cccc(Cl)c2)CC1,2,28,-14,-9,7,-3
C=C(C)COc1ccc(-c2n[nH]c(C)c2-c2ccc(OC)c(OC)c2)c(O)c1,2,-7,-4,-14,-4,5
COc1ccc(NC(=O)c2ccc(-c3ccc(-c4noc(C)n4)cc3C)cc2)cc1N1CCN(C)CC1,.,.,-10,28,-2,21*
COC(=O)c1cc(NC(=O)c2ccccc2)c(=O)oc1C/C=N\OCc1ccc(Cl)cc1Cl,42*,2,7,20,3,3
CCn1c(NCc2ccco2)nc2ccccc21,24*,6,-9,-2,-7,-5
CC1CCN(C(C(=O)Nc2ccc(C(C)C)cc2)c2ccc3c(c2)OCO3)CC1 (centres undefined),38*,-21,0,1,-4,2
Oc1ccc(Cl)cc1Nc1nc(NCC2CCCO2)c2ccccc2n1 (centres undefined),.,0,10,17,4,44*
CCN(CC)CCN(C(=O)c1ccc2c(c1)CCCC2)c1nc2ccc(C)cc2s1,29,-12,-6,24,-4,11
CCN(C(=O)Cn1cnc2c1c(=O)n(C)c(=O)n2C)C1CCCCC1,.,.,-4,-1,.,-2
CC1=NN(c2ccccc2)C(=O)C1N=Nc1cccc(O)c1 (centres undefined),32*,-7,-2,40,4,-10
C(=N\c1ncnc2sccc12)/NOCc1ccccc1,32,95*,5,6,9,-5
COc1ccc2[nH]c(CN3CCC(n4nccc4NC(=O)C4CC4)CC3)c(C)c2c1,17,6,8,-2,-3,0
COc1cccc(N2CC(C(=O)Nc3nnc(SCC(=O)NCc4ccco4)s3)CC2=O)c1 (centres undefined),11,17,9,3,-5,-11
COc1ccc(C(=O)N2CCCC(N3CCN(c4ccccc4F)CC3)C2)c(OC)n1 (centres undefined),25,-8,1,3,-3,-6
CCc1ccc(CN2CCCC(CNS(=O)(=O)c3ccc(OC)cc3)C2)cc1 (centres undefined),4,-24,-15,14,6,-4
Nc1nc(N)c(-c2cccc(C(F)(F)F)c2)c(Cc2cccc(C(F)(F)F)c2)n1,.,.,.,.,.,16*
Nc1nc(Nc2ccccc2)nc(NC2CCCCC2)c1[N+](=O)[O-],21,6,7,7,-8,73*
O=C(CNC(=O)Cc1ccccc1)N=Nc1c(O)n(Cc2ccc3c(c2)OCO3)c2ccccc12,29,24,.,.,.,20*
COC(=O)c1ccccc1NC(=O)CSc1n[nH]c(-c2cccnc2)n1,33*,1,16,11,13,-4
COc1ccc(NC2CCCN(C(=O)CCCn3cncn3)C2)cc1OC (centres undefined),8,1,-1,6,-4,0
Cc1cc(NS(=O)(=O)c2ccc(NC(=O)c3ccco3)cc2)nc(C)n1,4,10,3,14,-2,-6
COc1ccc(F)cc1Cn1nc(C(=O)O)c2ccccc2c1=O,20,-8,-16,14,5,?
SMILES,NALP1 inh,PolyA inh,ZTA counter,NALP3 yeast inh,EBNA-1 inhibitor,dFosB activator
CC(C)OCCCNC(=O)Cn1ccc2cc(S(=O)(=O)N3CCCCC3)ccc21,1,14,8,3,2,1
N#C/C(=N\Nc1ccccc1)C(N)=S,-33,-4,9,23,7,-1
CCNC(=O)Oc1ccc[nH]c1=O,37*,39,2,36,1,1
CN(C(=O)CSc1nc2ccccc2c(=O)n1-c1ccccc1Cl)C1CCS(=O)(=O)C1 (centres undefined),.,.,.,6,.,-4
COc1cccc(Cn2nnc(C(=O)Nc3cc(Cl)ccc3OC)c2N)c1,40*,26,-24,4,-12,2
Cc1ccc(C(=O)N2CCN(c3ccccc3Cl)CC2)cc1[N+](=O)[O-],38*,-55,9,11,0,-5
Cc1cc(NC(=O)C(Cl)Cl)cc2c1OCO2,.,.,.,.,.,1
Brc1ccc(/C=N/Nc2ncnc3c2cnn3Cc2ccccc2)cc1,30*,-11,-2,13,4,-18
COc1ccc(C(=O)C(/C=N/O)=N/Nc2ccc(F)cc2)cc1,20*,-24,-1,35,-17,-1
CC(=O)c1ccc(Oc2ccc(C(C)=O)cc2)cc1,5,12,-22,25,-7,-9
NS(=O)(=O)c1ccc(NC(=O)c2ccc(CNS(=O)(=O)c3cc(C(F)(F)F)ccc3Cl)cc2)cc1,-2,-4,-11,5,-3,108*
CCCCn1c(N)c(N(CCC(C)C)C(=O)CN2C(=O)C3CCCCC3C2=O)c(=O)[nH]c1=O (centres undefined),15,4,-5,10,-3,-1
CCN(CC)c1ccc(-c2sc(Nc3ccccc3)n[n+]2-c2ccc(F)cc2)cc1,8,11,3,17,5,28*
CCOC(=O)CC1(NC(=O)C2CCC(=O)N(Cc3ccccc3F)C2)CCCCC1 (centres undefined),27,1,4,0,-14,-7
CC1CCc2cc(F)cc3c(=O)c(C(=O)O)cn1c23 (centres undefined),102*,14,8,11,10,1
CN(CC(=O)NCc1cccnc1)S(=O)(=O)c1ccc2c(c1)c(=O)n(C)c(=O)n2C,44*,33,15,11,-9,-5
O=C(CCN1CCCCC1)c1cccc(Cl)c1,.,.,.,.,.,-10
COc1ccc(NC(=S)N(C(C)C)C2CCN(C(C)C)CC2)cc1Cl,47*,-10,14,8,8,.
CCOC(=O)c1sc(NC(=O)c2ccc(S(=O)(=O)N(C)C)cc2)cc1C,41*,4,1,-10,13,-9
COc1ccc(/C=C/C(=O)NCCSCc2ccco2)cc1OC,39*,11,-5,10,15,-6
COC(=O)CSc1nnc(CNS(=O)(=O)c2ccc(Br)cc2)n1C,8,2,-3,-1,-2,0
O=C(NCCc1c[nH]c2ccccc12)C1CCC(=O)N(CCc2cccc(F)c2)C1 (centres undefined),2,2,7,15,-1,-5
COc1ccccc1NC(=O)C1CCN(S(=O)(=O)c2ccc3c(c2)NC(=O)CO3)CC1,2,0,-5,-8,3,-9
CCCCNC(=O)NC1(C(F)(F)F)Oc2ccccc2O1,37*,-21,-2,5,-9,-6
CCOC(=O)c1c(CN(C)C)n(-c2ccccc2)c2cc(Br)c(OC)cc12,31,-23,-4,40,-3,-15
